# Reference: the supplement of paper PMC8728848
# The entries come from a sample that favours the strongest signals as a whole.
# Columns and labels:
# Test in all cases: glycan array binding signal (z-score within array); higher = stronger binding
# Settings in all cases: glycan notation: IUPAC condensed, linker removed
# [1] = biological target: Fuc(a1-2)Gal(b1-3)GlcNAc(b1-2)Man(a1-3)[Fuc(a1-2)Gal(b1-3)GlcNAc(b1-2)Man(a1-6)]Man(b1-4)GlcNAc(b1-4)GlcNAc
# In short: (§1)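 From the Consortium for Functional Glycomics database, 3228 arrays were curated, keeping only those whose protein sequence was available. Binding is given as a within-array Z-score averaged across arrays sharing a protein sequence and across linkers. Negative Z-scores can be read as non-binding.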
# Fuc(a1-2)Gal(b1-4)GlcNAc = biological target: Fuc(a1-2)Gal(b1-4)GlcNAc
# In short: as §1
# [2] = biological target: Fuc(a1-2)Gal(b1-4)GlcNAc(b1-2)[Fuc(a1-2)Gal(b1-4)GlcNAc(b1-4)]Man(a1-3)[Fuc(a1-2)Gal(b1-4)GlcNAc(b1-2)Man(a1-6)]Man(b1-4)GlcNAc(b1-4)GlcNAc
# In short: as §1
# [3] = biological target: Fuc(a1-2)Gal(b1-4)[Fuc(a1-3)]GlcNAc(b1-2)[Fuc(a1-2)Gal(b1-4)[Fuc(a1-3)]GlcNAc(b1-4)]Man(a1-3)[Fuc(a1-2)Gal(b1-4)[Fuc(a1-3)]GlcNAc(b1-2)Man(a1-6)]Man(b1-4)GlcNAc(b1-4)GlcNAc
# In short: as §1
# [4] = biological target: Fuc(a1-2)[GalNAc(a1-3)]Gal(b1-4)[Fuc(a1-3)]GlcNAc
# In short: as §1
# [5] = biological target: Fuc(a1-3)[Gal(b1-4)]GlcNAc
# In short: as §1
# [6] = biological target: Fuc(a1-3)[Gal(b1-4)]GlcNAc(b1-2)Man(a1-3)[Fuc(a1-3)[Gal(b1-4)]GlcNAc(b1-2)Man(a1-6)]Man(b1-4)GlcNAc(b1-4)GlcNAc
# In short: as §1
# Gal(a1-3)Gal(b1-4)GlcNAc = biological target: Gal(a1-3)Gal(b1-4)GlcNAc
# In short: as §1
# [7] = biological target: Gal(a1-3)Gal(b1-4)[Fuc(a1-3)]GlcNAc
# In short: as §1
# Gal(b1-3)Gal = biological target: Gal(b1-3)Gal
# In short: as §1
# [8] = biological target: Gal(b1-4)GlcNAc(b1-2)Man(a1-3)[Man(a1-6)]Man(b1-4)GlcNAc(b1-4)GlcNAc
# In short: as §1
# [9] = biological target: Gal(b1-4)GlcNAc(b1-3)[GlcNAc(b1-6)]Gal(b1-4)GlcNAc
# In short: as §1
# [10] = biological target: Gal(b1-4)GlcNAc(b1-6)GalNAc
# In short: as §1
# Gal(b1-6)Gal = biological target: Gal(b1-6)Gal
# In short: as §1
# Gal6S(b1-4)Glc6S = biological target: Gal6S(b1-4)Glc6S
# In short: as §1
# GalNAc(a1-3)GalNAc = biological target: GalNAc(a1-3)GalNAc
# In short: as §1
# GlcA(b1-3)GlcNAc = biological target: GlcA(b1-3)GlcNAc
# In short: as §1
# [11] = biological target: GlcNAc(b1-3)Gal(b1-3)GalNAc
# In short: as §1
# [12] = biological target: GlcNAc(b1-3)[GlcNAc(b1-6)]Gal(b1-4)GlcNAc
# In short: as §1
# [13] = biological target: GlcNAc(b1-3)[GlcNAc(b1-6)]GalNAc
# In short: as §1
# Man(a1-2)Man(a1-3)Man = biological target: Man(a1-2)Man(a1-3)Man
# In short: as §1
# Man(b1-4)GlcNAc = biological target: Man(b1-4)GlcNAc
# In short: as §1
# [14] = biological target: Neu5Ac(a2-3)Gal(b1-3)GalNAc6S
# In short: as §1
# [15] = biological target: Neu5Ac(a2-3)Gal(b1-3)GlcNAc
# In short: as §1
# [16] = biological target: Neu5Ac(a2-3)Gal(b1-3)[Neu5Ac(a2-3)Gal(b1-4)]GlcNAc
# In short: as §1
# [17] = biological target: Neu5Ac(a2-3)Gal(b1-3)[Neu5Ac(a2-6)]GalNAc
# In short: as §1
# [18] = biological target: Neu5Ac(a2-3)Gal(b1-4)GlcNAc(b1-2)Man
# In short: as §1
# [19] = biological target: Neu5Ac(a2-3)Gal(b1-4)GlcNAc6S
# In short: as §1
# [20] = biological target: Neu5Ac(a2-3)Gal(b1-4)[Fuc(a1-3)]GlcNAc(b1-3)Gal(b1-4)[Fuc(a1-3)]GlcNAc(b1-3)Gal(b1-4)[Fuc(a1-3)]GlcNAc
# In short: as §1
# [21] = biological target: Neu5Ac(a2-3)Gal6S(b1-4)GlcNAc
# In short: as §1
# [22] = biological target: Neu5Ac(a2-3)[Neu5Ac(a2-6)]GalNAc
# In short: as §1
# [23] = biological target: Neu5Ac(a2-6)GalNAc(b1-4)GlcNAc6S
# In short: as §1
# [24] = biological target: Neu5Ac9Ac(a2-3)Gal(b1-4)GlcNAc
# In short: as §1
binder,measurement,setting,value
"SpnanA (Streptococcus pneumoniae), P62575 (protein) MVIEKEDVETNASNGQRVDLSSELDKLKKLENATVHMEFKPDAKAPAFYNLFSVSSATKKDEYFTMAVYNNTATLEGRGSDGKQFYNNYNDAPLKVKPGQWNSVTFTVEKPTAELPKGRVRLYVNGVLSRTSLRSGNFIKDMPDVTHVQIGATKRANNTVWGSNLQIRNLTVYNRALTPEEVQKRS",glycan array binding signal (z-score),[1],-0.237
same,glycan array binding signal (z-score),Fuc(a1-2)Gal(b1-4)GlcNAc,-0.29
same,glycan array binding signal (z-score),[2],-0.131
same,glycan array binding signal (z-score),[3],-0.066
same,glycan array binding signal (z-score),[4],0.018
same,glycan array binding signal (z-score),[5],-0.28
same,glycan array binding signal (z-score),[6],-0.169
same,glycan array binding signal (z-score),Gal(a1-3)Gal(b1-4)GlcNAc,-0.256
same,glycan array binding signal (z-score),[7],-0.262
same,glycan array binding signal (z-score),Gal(b1-3)Gal,-0.211
same,glycan array binding signal (z-score),[8],0.687
same,glycan array binding signal (z-score),[9],-0.29
same,glycan array binding signal (z-score),[10],-0.295
same,glycan array binding signal (z-score),Gal(b1-6)Gal,-0.199
same,glycan array binding signal (z-score),Gal6S(b1-4)Glc6S,-0.104
same,glycan array binding signal (z-score),GalNAc(a1-3)GalNAc,-0.233
same,glycan array binding signal (z-score),GlcA(b1-3)GlcNAc,6.22
same,glycan array binding signal (z-score),[11],-0.164
same,glycan array binding signal (z-score),[12],-0.211
same,glycan array binding signal (z-score),[13],-0.222
same,glycan array binding signal (z-score),Man(a1-2)Man(a1-3)Man,-0.228
same,glycan array binding signal (z-score),Man(b1-4)GlcNAc,-0.307
same,glycan array binding signal (z-score),[14],3.01
same,glycan array binding signal (z-score),[15],3.08
same,glycan array binding signal (z-score),[16],6.34
same,glycan array binding signal (z-score),[17],3.24
same,glycan array binding signal (z-score),[18],2.64
same,glycan array binding signal (z-score),[19],3.89
same,glycan array binding signal (z-score),[20],-0.268
same,glycan array binding signal (z-score),[21],2.91
same,glycan array binding signal (z-score),[22],2.61
same,glycan array binding signal (z-score),[23],-0.062
same,glycan array binding signal (z-score),[24],-0.089
